Laboratory results: PubChem BioAssay (EPA / NIEHS)
Several values for one entry are separate records, joined by “and”; a condition that tells them apart may be missing. Equal entries are not always repeated. Inconclusive results are not listed. Activity calls are given as the source filed them. The calls were made as follows, unless noted: active = hit-call score of the fitted dose curve at least 0.9, where 1 is the maximum; inactive = score below 0.9.

Legend:
[1] = ACEA_ER_80hr: ACEA Biosciences xCELLigence Real-Time Cell Analysis on Estrogen Receptor Agonism for Proliferation (AID 2282667; active = hit-call score of the fitted dose curve at least 0.9, where 1 is the maximum); conditions: T47D proliferation, impedance (xCELLigence), 80 h
Procedure, shortened: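 T-47D cells monitored by electrical impedance (xCELLigence) with compound present throughout; 80 h timepoint, positive-direction fitting versus DMSO. Eight-point 1:4 dilutions from 100 uM final, duplicate plates.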

[2] = APR_HepG2_CellCycleArrest_24hr: Apredica 24-hour HepG2 Assay for Cell Cycle Arrest (AID 2282905); conditions: imaging, actives raise or lower the signal;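 also: cell cycle arrest scored as ratio of 2N to 4N nuclear DNA content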
Procedure, shortened: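 Cell cycle arrest is scored from nuclear DNA content measured by high-content imaging of Hoechst 33342-stained HepG2 cells following 24-hour treatment at ten concentrations up to 200 uM, with DMSO as baseline.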

[3] = APR_HepG2_NuclearSize_24hr: Apredica 24-hour HepG2 Assay for Nuclear Size (AID 2282907); conditions: high-content imaging, actives raise or lower the signal
Procedure, shortened: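 Compounds in DMSO (final 0.5%) were added to human HepG2 hepatoma cells at ten concentrations up to 200 uM for 24 hr. Fixed nuclei were stained with Hoechst 33342, and nuclear diameter was quantified from automated images.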

[4] = APR_HepG2_CellLoss_24hr: Apredica 24-hour HepG2 Assay for Cell Loss (AID 2282908); conditions: high-content imaging;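 as to AC50: fit in both directions so a hit may be cell loss or gain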
Procedure, shortened: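 Cell number is quantified by fluorescence imaging of Hoechst 33342-stained nuclei following dosing at 0.39–200 uM in 0.5% DMSO. Curves are fitted in both directions from the DMSO baseline.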

[5] = APR_HepG2_MicrotubuleCSK_24hr: Apredica 24-hour HepG2 Assay for Microtubule CSK Stabilty (AID 2282909); conditions: HepG2 microtubule cytoskeleton imaging, actives raise or lower the signal
Procedure, shortened: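 Steps: dose HepG2 for 24 h (0.39–200 uM, 0.5% DMSO); fix 30 min in 3.7% formaldehyde at room temperature; permeabilize; stain alpha-tubulin 60 min; image microtubule cytoskeleton at 20x. Signal change fitted in both directions relative to DMSO.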

[6] = APR_HepG2_MitoticArrest_24hr: Apredica 24-hour HepG2 Assay for Mitotic Arrest (AID 2282910); conditions: high-content imaging, actives raise or lower the signal
Procedure, shortened: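 HepG2 cells, 24 h exposure at 0.39-200 uM (10 concentrations, duplicate, 0.5% DMSO). Fixed, stained for phospho-histone H3 with Hoechst; imaged by high-content microscopy, bidirectional fit versus DMSO.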

[7] = APR_HepG2_MitoMembPot_24hr: Apredica 24-hour HepG2 Assay for Mitochondrial Membrane Potential (AID 2282911); conditions: imaging, actives raise or lower the signal
Procedure, shortened: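 HepG2 cells exposed 24 h to 0.39–200 uM compounds in duplicate, 0.5% v/v DMSO final. MitoTracker Red CMXRos 250 nM loaded 30 min before formaldehyde fixation; high-content imaging at 20x, bidirectional fit versus DMSO.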

[8] = APR_HepG2_MitoMass_24hr: Apredica 24-hour HepG2 Assay for Mitochondrial Mass (AID 2282912); conditions: high-content imaging, actives raise or lower the signal
Procedure, shortened: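 The liver line HepG2 was dosed in duplicate across a 0.39–200 uM series, with final DMSO held at 0.5% v/v, and harvested at 24 hr. High-content imaging measured mitochondrial dye staining.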

[9] = APR_HepG2_p53Act_24hr: Apredica 24-hour HepG2 Assay for p53 Activation (AID 2282913); conditions: high-content imaging, actives raise or lower the signal;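 also: p53 protein immunofluorescence averaged per cell in HepG2 with Hoechst nuclei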
Procedure, shortened: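 HepG2 cells exposed 24 h to compounds at 0.39–200 uM in duplicate, 0.5% v/v DMSO final; fixed, permeabilized, stained with anti-p53 antibody and Hoechst 33342; fluorescence imaging; bidirectional curve fit versus DMSO.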

[10] = APR_HepG2_CellLoss_72hr: Apredica 72-hour HepG2 Assay for Cell Loss (AID 2282915); conditions: high-content imaging
Procedure, shortened: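 HepG2 cells exposed 72 h to compound at 0.39–200 uM (10 concentrations, duplicate) in 0.5% DMSO. Fixed with 3.7% formaldehyde and Hoechst 33342-stained. Imaged at 20x; nuclear count gives cell number, fitted bidirectionally versus DMSO.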

Measured: AC50

Nc1ccc(-c2ccc(N)cc2)cc1
active: [2] 100 µM | [9] 100 µM
inactive: [1] | [3] | [4] | [5] | [6] | [7] | [8] | [10]

c1ccc(-c2ccccc2)cc1
inactive: [1] | [2] | [3] | [4] | [5] | [6] | [7] | [8] | [9] | [10]

CCC(C)c1cc([N+](=O)[O-])cc([N+](=O)[O-])c1O (stereo not given)
active: [2] 49.6 µM | [7] 100 µM | [10] 51 µM
inactive: [1] | [3] | [4] | [5] | [6] | [8] | [9]

Cc1cccc(C)c1N
inactive: [1] | [2] | [3] | [4] | [5] | [6] | [7] | [8] | [9] | [10]

Clc1ccc(C(Cl)(Cl)Cl)cc1
inactive: [1] | [2] | [3] | [4] | [5] | [6] | [7] | [8] | [9] | [10]

COc1ccc(O)c(C(C)(C)C)c1
inactive: [2] | [3] | [4] | [5] | [6] | [7] | [8] | [9] | [10]
active: [1] 1.95 µM

N#Cc1ccc(N(CC(N)=O)CC(F)(F)F)cc1C(F)(F)F
inactive: [1] | [2] | [3] | [4] | [5] | [6] | [7] | [8] | [9] | [10]

O=C(O)C(F)(F)C(F)(F)C(F)(F)C(F)(F)C(F)(F)C(F)(F)C(F)(F)C(F)(F)F
active: [2] 105 µM | [4] 104 µM | [6] 139 µM | [8] 107 µM | [9] 114 µM | [10] 110 µM
inactive: [1] | [3] | [5] | [7]

c1cc2ccc3cccc4ccc(c1)c2c34
active: [7] 92.1 µM
inactive: [1] | [2] | [3] | [4] | [5] | [6] | [8] | [9] | [10]

CC(C)(c1ccccc1)c1ccc(O)cc1
inactive: [2] | [3] | [5] | [6] | [7] | [8] | [9]
active: [1] 483 nM [middle of 4 runs] | [4] 84.6 µM | [10] 63.3 µM

Oc1ccc(C(c2ccc(O)cc2)(C(F)(F)F)C(F)(F)F)cc1
active: [1] 102 nM and 189 nM and 262 nM | [10] 36.7 µM
inactive: [2] | [3] | [4] | [5] | [6] | [7] | [8] | [9]

Cc1ccccc1[N+](=O)[O-]
inactive: [1] | [2] | [3] | [4] | [5] | [6] | [7] | [8] | [9] | [10]

CCOCCOC(C)=O
inactive: [1] | [2] | [3] | [4] | [5] | [6] | [7] | [8] | [9] | [10]

Cc1cc2c3c(c1)C(c1ccccc1)=N[C@@H](NC(=O)c1ccncc1)C(=O)N3CC2
active: [10] 90.9 µM
inactive: [1] | [2] | [3] | [4] | [5] | [6] | [7] | [8] | [9]

CC(c1ccc(O)cc1)(c1ccc(O)cc1)c1ccc(O)cc1
active: [1] 1.54 µM | [4] 113 µM | [6] 107 µM | [7] 29.5 µM | [8] 109 µM | [9] 104 µM | [10] 115 µM
inactive: [2] | [3] | [5]

CO/C=C(/C(=O)OC)c1ccccc1COc1cccc(C(F)(F)F)n1
active: [1] 20.2 µM | [4] 9.73 µM | [6] 16.8 µM | [7] 16.4 µM | [10] 3.39 µM
inactive: [2] | [3] | [5] | [8] | [9]

ClC1=C(Cl)[C@]2(Cl)[C@@H]3[C@@H]4C[C@@H]([C@H]5O[C@@H]45)[C@@H]3[C@@]1(Cl)C2(Cl)Cl
inactive: [2] | [3] | [5] | [6] | [7] | [8] | [9]
active: [1] 10.8 µM | [4] 31.6 µM | [10] 34.4 µM

CCCN(CCC)N=O
inactive: [1] | [2] | [3] | [4] | [5] | [6] | [7] | [8] | [9] | [10]

CCCCCCOC(=O)c1ccccc1C(=O)OCCCCCC
inactive: [1] | [2] | [3] | [5] | [6] | [8] | [9]
active: [4] 97.3 µM | [7] 112 µM | [10] 102 µM

CCC(=O)O[C@H]1CC[C@H]2[C@@H]3CCC4=CC(=O)CC[C@]4(C)[C@H]3CC[C@]12C
active: [1] 176 nM and 243 nM and 917 nM | [4] 107 µM | [6] 116 µM | [8] 107 µM | [10] 125 µM
inactive: [2] | [3] | [5] | [7] | [9]

CN(C)CCO
inactive: [1] | [2] | [3] | [4] | [5] | [6] | [7] | [8] | [9] | [10]

C1CC2OC2CC1C1CO1 (stereo not given)
inactive: [1] | [2] | [3] | [4] | [5] | [6] | [7] | [8] | [9] | [10]

O=S(=O)(O)C(F)(F)C(F)(F)C(F)(F)C(F)(F)F
inactive: [1] | [2] | [3] | [4] | [5] | [6] | [7] | [8] | [9] | [10]

Cc1cccc([N+](=O)[O-])c1
inactive: [1] | [2] | [3] | [4] | [5] | [6] | [7] | [8] | [9] | [10]

ClC1=C(Cl)[C@]2(Cl)[C@@H]3[C@H]4C[C@H]([C@@H]5O[C@H]45)[C@@H]3[C@@]1(Cl)C2(Cl)Cl
active: [1] 50 µM | [7] 59.3 µM
inactive: [2] | [3] | [4] | [5] | [6] | [8] | [9] | [10]

CC(C)(O)C(=O)Nc1ccc([N+](=O)[O-])c(C(F)(F)F)c1
active: [1] 38.5 µM and 68.7 µM
inactive: [2] | [3] | [4] | [5] | [6] | [7] | [8] | [9] | [10]

CC#Cc1cc(C)nc(Nc2ccccc2)n1
active: [10] 69.8 µM
inactive: [1] | [2] | [3] | [4] | [5] | [6] | [7] | [8] | [9]

Nn1cnnc1
inactive: [2] | [3] | [4] | [5] | [6] | [7] | [8] | [9] | [10]
active: [1] 60.3 µM

CC1=C2C[C@H]3[C@@H](CC=C4C[C@@H](O)CC[C@@]43C)[C@@H]2CC[C@]12O[C@@H]1C[C@H](C)CN[C@H]1[C@H]2C
inactive: [1] | [2] | [3] | [5] | [7] | [9]
active: [4] 20.2 µM | [6] 23.8 µM | [8] 35.4 µM | [10] 25.3 µM

O=C(NC(=O)c1c(F)cccc1F)Nc1cc(Cl)c(OC(F)(F)C(F)F)c(Cl)c1
inactive: [1] | [2] | [3] | [4] | [5] | [6] | [7] | [8] | [9] | [10]
